Data published in PubChem BioAssay (Tox21).
Values joined by “and” are separate entries in the source; they are usually repeats but may differ in a detail not shown here. Equal values may be shown once. Records with an inconclusive call do not appear. Where a call stands in place of a potency, no number is given. Active and inactive are the calls of the source. Calls follow the shape of the dose curve; as a rule, active = well fitted cell-killing curve with a large enough effect in the repeat runs; inconclusive = weak or mixed curves, or effect the other way; inactive = flat fitted curve, though single readings scatter.

Assays:
[1] = cAMP Responsive Elements (CRE) small molecule antagonists, cell-based qHTS assay: qHTS cell viability counter screen (AID 2060913); also: nearly all actives have a fitted effect of over 40% in size
In short: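 Viability of NKH477-stimulated (0.25 uM final) CRE-bla HEK293T cells is measured by CellTiter-Glo luminescence following 3 hrs compound exposure at 37 C.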

[2] = cAMP Responsive Elements (CRE) small molecule agonists, cell-based qHTS assay: qHTS cell viability counter screen (AID 2060914);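 also: viability read after 3 h of compound exposure; nearly all actives have a fitted effect of over 50% in size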
In short: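 CRE-bla HEK 293T cells, plated 18 h at 37 °C, were exposed to compounds for 3 h at 37 °C/5% CO2. Viability was then measured in the same wells by CellTiter-Glo luminescence after 30 min at room temperature.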
Potency is read from the fitted curve at half-maximal effect.

C[C@]12Cc3cn[nH]c3C[C@@H]1CC[C@@H]1[C@@H]2CC[C@@]2(C)[C@H]1CC[C@]2(C)O
Potency [1]: inactive | Potency [2]: inactive

O=[N+]([O-])c1cc(Cl)c(Cl)cc1Cl
Potency [1]: inactive | Potency [2]: inactive

CCC(CC)Nc1c([N+](=O)[O-])cc(C)c(C)c1[N+](=O)[O-]
Potency [1]: inactive | Potency [2]: inactive

N#CCCC(Br)(C#N)CBr (configuration not stated)
Potency [1]: inactive | Potency [2]: inactive

C=CC(Cl)CCl (configuration not stated)
Potency [1]: inactive | Potency [2]: inactive

CCc1cc2c(s1)-n1c(C)nnc1CN=C2c1ccccc1Cl
Potency [1]: inactive | Potency [2]: inactive

O=NN1CCCC1
Potency [1]: inactive | Potency [2]: inactive

C[C@]12CCC(=O)C=C1CC[C@@H]1[C@@H]2CC[C@@]2(C)[C@H]1CC[C@]2(C)O
Potency [1]: inactive | Potency [2]: inactive

O=C(O)COc1ccccc1
Potency [1]: inactive | Potency [2]: inactive

CN(C)c1ccc(C(=O)c2ccc(N(C)C)cc2)cc1
Potency [1]: inactive | Potency [2]: inactive

CCCN
Potency [1]: inactive | Potency [2]: inactive

Oc1ccc(Cl)c(Cl)c1Cl
Potency [1]: inactive | Potency [2]: inactive

C=CCC1([C@H](C)CCC)C(=O)NC(=O)NC1=O
Potency [1]: inactive | Potency [2]: inactive

ClCCN1CCOCC1
Potency [1]: inactive | Potency [2]: inactive

CCCC[n+]1ccccc1C
Potency [1]: inactive | Potency [2]: inactive

C[N+](C)(C)CCOC(=O)C(O)(c1ccccc1)c1ccccc1
Potency [1]: inactive | Potency [2]: inactive

CCCCCCCCCCCCCCCCCCn1cc[n+](C)c1
Potency [1]: 27.1 µM (active) | Potency [2]: 30.5 µM (active)

ClCCCCCCCl
Potency [1]: inactive | Potency [2]: inactive

CCC[CH2][Sn]([Cl])([Cl])[CH2]CCC
Potency [1]: 17.4 µM (active) and 18 µM (active) | Potency [2]: 31 µM (active) and 30.6 µM (active)

ClSC(Cl)(Cl)Cl
Potency [1]: inactive | Potency [2]: inactive

CCC(Cl)[N+](=O)[O-] (configuration not stated)
Potency [1]: inactive | Potency [2]: inactive

O=C(NCNC(=O)NC1C(=O)NC(=O)N1CO)NC1C(=O)NC(=O)N1CO (configuration not stated)
Potency [1]: inactive | Potency [2]: inactive

Clc1ccc(C(OCCN2CCCCC2)c2ccccc2)cc1 (configuration not stated)
Potency [1]: inactive | Potency [2]: inactive

CCOC(=O)CCN(SN(C)C(=O)Oc1cccc2c1OC(C)(C)C2)C(C)C
Potency [1]: inactive | Potency [2]: inactive

CCC[N+](CCC)(CCC)CCC
Potency [1]: inactive | Potency [2]: inactive

CC[N+]1(CCOC(=O)C(O)(c2ccccc2)c2ccccc2)CCCCC1
Potency [1]: inactive | Potency [2]: inactive

CCC[N+](=O)[O-]
Potency [1]: inactive | Potency [2]: inactive

O=C1C(Cl)=C(Cl)C(=O)c2ccccc21
Potency [1]: inactive | Potency [2]: inactive

COP(=O)(OC)OC(Br)C(Cl)(Cl)Br (configuration not stated)
Potency [1]: inactive | Potency [2]: inactive

O=Cc1ccccc1
Potency [1]: inactive | Potency [2]: inactive

COc1ccc(C=O)cc1OC
Potency [1]: inactive | Potency [2]: inactive

Fc1cccc(Cl)c1CCl
Potency [1]: inactive | Potency [2]: inactive

COc1cc(CC(C)N)cc(OC)c1OC (configuration not stated)
Potency [1]: inactive | Potency [2]: inactive

Cc1cc(C)c(C2=C(OC(=O)CC(C)(C)C)C3(CCCC3)OC2=O)c(C)c1
Potency [1]: inactive | Potency [2]: inactive

Nc1ccc2ccccc2c1
Potency [1]: inactive | Potency [2]: inactive

CC(Oc1ccc(Oc2ncc(C(F)(F)F)cc2Cl)cc1)C(=O)O (configuration not stated)
Potency [1]: inactive | Potency [2]: inactive

CC(Cl)CCl (configuration not stated)
Potency [1]: inactive | Potency [2]: inactive

CC1CCC(C(C)C)C(OC(=O)c2ccccc2N)C1 (configuration not stated)
Potency [1]: 47.9 µM (active) | Potency [2]: 53.7 µM (active)

CC(N)=S
Potency [1]: inactive | Potency [2]: inactive

Cc1ccc2cc3c(ccc4ccccc43)c3c2c1CC3
Potency [1]: inactive | Potency [2]: inactive

CCCCCCCCCC(CC)c1ccc(S(=O)(=O)O)cc1 (configuration not stated)
Potency [1]: inactive | Potency [2]: inactive

CCCCCCCCCCCCOS(=O)(=O)O
Potency [1]: inactive | Potency [2]: inactive

CCOP(=S)(OCC)Oc1ncn(-c2ccccc2)n1
Potency [1]: inactive | Potency [2]: inactive

O=C(O)c1ccc2[nH]cc(CCCCN3CC=C(c4ccccc4)CC3)c2c1
Potency [1]: inactive | Potency [2]: inactive

CC(C)Oc1cc(-n2nc(C(C)(C)C)oc2=O)c(Cl)cc1Cl
Potency [1]: inactive | Potency [2]: inactive

CCCN1CCC[C@@H]2Cc3nc(N)ncc3C[C@H]21
Potency [1]: inactive | Potency [2]: inactive

ClCC(Br)CBr (configuration not stated)
Potency [1]: inactive | Potency [2]: inactive

COc1cc(OC)nc(NC(=O)NS(=O)(=O)c2ncccc2C(=O)N(C)C)n1
Potency [1]: inactive | Potency [2]: inactive

N#CC(C#N)=C(C#N)C#N
Potency [1]: inactive | Potency [2]: inactive

N#Cc1ccccn1
Potency [1]: inactive | Potency [2]: inactive

CC(C)(O)C(=O)Nc1ccc([N+](=O)[O-])c(C(F)(F)F)c1
Potency [1]: inactive | Potency [2]: inactive

COC(C)(C)CCCC(C)C/C=C/C(C)=C/C(=O)OC(C)C (configuration not stated)
Potency [1]: inactive | Potency [2]: inactive

[O]=[Cd]
Potency [1]: inactive | Potency [2]: inactive

COP(=O)(OC)OC=C(Cl)Cl
Potency [1]: inactive | Potency [2]: inactive

CN(C)CCc1c[nH]c2ccc(O)cc12
Potency [1]: inactive | Potency [2]: inactive

N[C@@H](Cc1ccc(Oc2cc(I)c(O)c(I)c2)c(I)c1)C(=O)O
Potency [1]: inactive | Potency [2]: inactive

CC(Cc1ccc(O)cc1)NCC(O)c1cc(O)cc(O)c1 (configuration not stated)
Potency [1]: inactive | Potency [2]: inactive

CC(=O)[O-].CC(=O)[O-].O.O.[Zn+2]
Potency [1]: inactive | Potency [2]: inactive

CC(C)c1cccc(C(C)C)c1O
Potency [1]: inactive | Potency [2]: inactive

Clc1ccc(C(c2ccc(Cl)cc2)C(Cl)Cl)cc1
Potency [1]: inactive | Potency [2]: 62.1 µM (active)

N#CC(Cl)Cl
Potency [1]: inactive | Potency [2]: inactive

CCCC[n+]1ccccc1
Potency [1]: inactive | Potency [2]: inactive

COc1cccc([C@@]2(O)CCCC[C@@H]2CN(C)C)c1
Potency [1]: inactive | Potency [2]: inactive

CC(C)(C1CCC(O)CC1)C1CCC(O)CC1 (configuration not stated)
Potency [1]: inactive | Potency [2]: inactive

COC(=O)/C=C(\C)OP(=O)(OC)OC
Potency [1]: inactive | Potency [2]: inactive

Clc1cccc(C(Cl)(Cl)Cl)n1
Potency [1]: inactive | Potency [2]: inactive

CC(Cl)(Cl)Cl
Potency [1]: inactive | Potency [2]: inactive

N#CN
Potency [1]: inactive | Potency [2]: inactive

O=NN1CCCCC1
Potency [1]: inactive | Potency [2]: inactive

NP(N)(=O)NC(=O)c1ccc(F)cc1
Potency [1]: inactive | Potency [2]: inactive

CCC(C)(CC)c1cc(NC(=O)c2c(OC)cccc2OC)on1
Potency [1]: inactive | Potency [2]: inactive

CC1(C)CC(=O)CC(C)(C)N1[O]
Potency [1]: inactive | Potency [2]: inactive

CCC1(c2ccccc2)C(=O)N=C(O)NC1=O (configuration not stated)
Potency [1]: inactive | Potency [2]: inactive

Cc1cccc([N+](=O)[O-])c1
Potency [1]: inactive | Potency [2]: inactive

CCNc1nc(Cl)nc(NC(C)(C)C#N)n1
Potency [1]: inactive | Potency [2]: inactive

CC(C)N(C(=O)SCC(Cl)=C(Cl)Cl)C(C)C
Potency [1]: inactive | Potency [2]: inactive

C=CC(=O)OCCCCCC(C)C
Potency [1]: inactive | Potency [2]: inactive

Nc1ccc([N+](=O)[O-])cc1
Potency [1]: inactive | Potency [2]: 6.11 µM (active)

C1CCNCC1
Potency [1]: inactive | Potency [2]: inactive

CCOP(=O)(OCC)Oc1cc(C)nc(C(C)C)n1
Potency [1]: inactive | Potency [2]: inactive

CC(Oc1cc(Cl)c(Cl)cc1Cl)C(=O)O (configuration not stated)
Potency [1]: inactive | Potency [2]: inactive

CN(C)CCc1c[nH]c2cccc(OP(=O)(O)O)c12
Potency [1]: inactive | Potency [2]: inactive

C=CCN(CC=C)C(=O)C(Cl)Cl
Potency [1]: inactive | Potency [2]: inactive

CCCCCCCCCCCC(=O)O
Potency [1]: inactive | Potency [2]: inactive

CCCCCCCCCBr
Potency [1]: inactive | Potency [2]: inactive

CN1C[C@H](CNC(=O)OCc2ccccc2)C[C@@H]2c3cccc4c3c(cn4C)C[C@H]21
Potency [1]: inactive | Potency [2]: inactive

OCC(Br)CBr (configuration not stated)
Potency [1]: inactive | Potency [2]: inactive

Clc1ccc(Cl)cc1
Potency [1]: inactive | Potency [2]: inactive

BrCCc1ccccc1
Potency [1]: inactive | Potency [2]: inactive

OCCSCSCCO
Potency [1]: inactive | Potency [2]: inactive

CCCN(CCC)c1c([N+](=O)[O-])cc(S(C)(=O)=O)cc1[N+](=O)[O-]
Potency [1]: inactive | Potency [2]: inactive

CCCCCCCCOC(=O)c1ccccc1C(=O)OCCCCCCCC
Potency [1]: inactive | Potency [2]: inactive

C[C@H](N)[C@H](O)c1ccc(O)c(O)c1
Potency [1]: inactive | Potency [2]: inactive

CNC(C)Cc1ccc2c(c1)OCO2 (configuration not stated)
Potency [1]: inactive | Potency [2]: inactive

ClCc1cccnc1
Potency [1]: inactive | Potency [2]: inactive

CCCCCCBr
Potency [1]: inactive | Potency [2]: inactive

CCOP(=S)(OCC)SCSc1ccc(Cl)cc1
Potency [1]: inactive | Potency [2]: inactive

CCCC[n+]1cccc(C)c1
Potency [1]: inactive | Potency [2]: inactive

CN(C)[C@@H]1C(=O)C(C(N)=O)=C(O)[C@@]2(O)C(=O)C3=C(O)c4c(O)cccc4[C@@](C)(O)[C@H]3C[C@@H]12
Potency [1]: inactive | Potency [2]: inactive

CCCCCON=O
Potency [1]: inactive | Potency [2]: inactive

NCCc1ccc(O)cc1
Potency [1]: inactive | Potency [2]: inactive
